Bioassay records (PubChem)
TDP1 cell noCPT = qHTS for Inhibitors of human tyrosyl-DNA phosphodiesterase 1 (TDP1): qHTS in cells in absence of CPT. actives 15% (n = 420,000). DT40 Tdp1-/- hTDP1 cells, no CPT, ATP luminescence, 48 h. Potency, µM (top dose mostly 46.2 µM), most hits filed as inhibitors; note: nearly all actives have a fitted effect of over 55% in size
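Chicken DT40 Tdp1-/- cells complemented with human TDP1, screened without camptothecin (DMSO vehicle only), 400 cells/well. Compounds pin-transferred, cells incubated at 37 °C for at least 48 hr. Growth read as ATP-dependent luminescence (CellTiter-Glo, 30 min at RT).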
TDP1 cell CPT = growth inhibition of DT40 Tdp1-/-;hTDP1 cells with camptothecin (screen for TDP1 inhibitors); chicken DT40 Tdp1-/-;hTDP1 cells + 20 nM CPT, ATP luminescence, 48 h; Potency, µM (top dose mostly 46.2 µM), most hits filed as inhibitors; actives 12% (n = 420,000); note: nearly all actives have a fitted effect of over 55% in size
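Chicken DT40 Tdp1-/- cells stably complemented with human TDP1 were seeded at 400 cells/well in medium containing 20 nM camptothecin, exposed to pin-transferred compounds, and grown at 37 °C for at least 48 hr. Viability was read as ATP luminescence.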
HT1080 IDH1KD tx = toxicity to HT-1080 IDH1 knockdown cells (counter line) | HT-1080 IDH1 knockdown viability, ATP luminescence, 48 h | Potency, µM (top dose mostly 46.1 µM), hits mostly cytotoxic | actives 2% (n = 360,000)
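CellTiter-Glo luminescence after 48 h compound exposure at 37 degrees C of IDH1-knockdown HT-1080 cells in 5% FBS RPMI. %Activity scaled between DMSO wells and cell-free media wells, with curves fitted and assigned curve classes.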
IL1B secr inh = blocks inflammasome-driven IL-1 beta release | THP-1 LPS/ATP IL-1B secretion, AlphaLISA, 16 h; hits give low values | activity change, % at 57.5 µM | actives 4.7% (n = 360,000) | AID 743279; in the data active = activity change below about -50%; inconclusive = mostly about -30% to -49%
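Secreted IL-1B measured by AlphaLISA bead assay after 16 h compound exposure of THP-1 cells; compounds (final up to 57.5 uM) added 1 h before LPS (250 ng/mL) and ATP (1.25 mM) stimulation; lower signal means less secretion.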
HT1080-NT tox = kills 2HG-producing HT-1080-NT fibrosarcoma cells. actives 1.6% (n = 360,000). Potency, µM (series often up to 46.1 µM), actives largely listed as cytotoxic. AID 686970. HT-1080-NT fibrosarcoma viability, CellTiter-Glo ATP luminescence, 48 h;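 note: NT is the 2HG producing partner of a matched IDH1 knockdown line; nearly all actives have a fitted effect of over 55% in size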
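Viability by CellTiter-Glo luminescence after 48 h compound exposure at 37C of HT-1080-NT cells (750/well, RPMI, 5% FBS). % activity scaled between DMSO wells and medium-only wells, then curve-fitted and categorized by curve class.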
Numbers stand for hits; . = inactive; ? = inconclusive; / = not tested or not shown; [ ] = dose if it differs, or a comment. This is a sample that favours compounds with a hit; in the whole collection about 19% have one here. Unless noted, calls come from the whole dose curve; as a rule, active = well fitted curve in the direction sought with a large enough effect; inconclusive = small, poorly fitted or top-dose-only effect, or another doubt; inactive = no such curve, though single readings can be large; an effect the other way counts as inactive or inconclusive.

SMILES	TDP1 cell noCPT	TDP1 cell CPT	HT1080 IDH1KD tx	IL1B secr inh	HT1080-NT tox
NC(=O)c1nsc(C(=O)N(Cc2ccco2)C(C(=O)NCc2ccccc2)c2ccc(O)cc2)c1N (stereo unspecified)	12µM	?	.	.	.
O=C1NC(=O)C(Cc2ccc(Cl)cc2)(c2ccccc2)N1 (stereo unspecified)	.	.	.	.	.
COC(=O)C(NS(=O)(=O)c1cccc(S(=O)(=O)NC(C(=O)OC)c2ccccc2)c1)c1ccccc1 (stereo unspecified)	.	.	.	.	.
O=C(CN1C2=NCCN2c2ccccc21)c1ccc(Br)cc1	?	?	.	.	.
COc1ccc2cc(CO)n(C)c2c1	?	8.2µM	.	.	.
CC(=O)N1CCCC(C)(C(=O)N(C)Cc2cccc3ccccc23)C1 (stereo unspecified)	?	23µM	.	.	.
C=CCNC(=O)CC(=O)N/N=C/c1cccc(C)c1	.	.	.	.	.
O=c1cc(N2CCc3ccccc3C2)[nH]c(=O)n1C1CCCCC1	?	1.8µM	.	.	.
CCC(C)NC(=O)c1cnn(-c2cccc(F)c2)c1-n1cccc1 (stereo unspecified)	16µM	21µM	/	/	/
O=c1oc2ccccc2cc1-c1nc2c(s1)CCCC2	?	?	.	.	.
O=S(=O)(Nc1cccc(-c2cn3cccnc3n2)c1)c1ccc(-c2ccccc2)cc1	15µM	?	.	.	.
CCC(C)N(C(=O)COC(=O)CNC(=O)c1sc2ccccc2c1Cl)C1CCS(=O)(=O)C1 (stereo unspecified)	.	.	.	.	.
Cc1cccc(CSCc2ccc(C(=O)NCCc3ccccc3)o2)c1	13µM	?	/	/	/
Cc1c(Cc2ccccc2)c(=O)oc2cc(OCC(=O)c3ccccc3)ccc12	?	.	.	.	.
CC1(C(=O)NS(=O)(=O)Cc2cccc(Cl)c2)CCN1C(=O)CC1CCCC1 (stereo unspecified)	.	.	.	.	.
COCCCNC(=O)c1c(-c2ccccc2)c(-c2ccccc2)nn(C)c1=O	.	.	/	/	/
COC(=O)c1ccc(/C=C2\SC(=S)N(CCCC(=O)NCCCN3CCOCC3)C2=O)cc1	23µM	?	?	.	?
O=C(NCc1ccc2c(c1)OCO2)C(=O)Nc1ccccc1	.	.	.	.	.
CN1CCC[C@H]1CCNc1ccc2c(=O)c3ccccc3n(C)c2c1	?	?	.	-72	.
CCOC(=O)C1CCN(S(=O)(=O)c2cc3c4c(c2)C(C)C(=O)N4CCC3)CC1 (stereo unspecified)	.	.	.	.	.
O=c1cc(-c2ccccc2)[nH]c2ccccc12	0.92µM	0.52µM	2.3µM	.	?
COc1c(F)c(F)cc2c(=O)c(C(=O)O)cn(C3CC3)c12	.	.	.	.	.
CS(=O)(=O)Nc1cccc(S(=O)(=O)N2CCN(C(=O)c3ccccc3)CC2)c1	.	.	.	.	.
CC1=NNC(=O)C1CC(=O)N/N=C/C=C/c1ccccc1 (stereo unspecified)	.	.	.	.	?
CCCn1c(=N)n(CC(O)c2ccc(C)cc2)c2ccccc21 (stereo unspecified)	23.1µM	?	.	?	.
SMILES	TDP1 cell noCPT	TDP1 cell CPT	HT1080 IDH1KD tx	IL1B secr inh	HT1080-NT tox
O=C(Nc1ccccc1C(=O)OCc1cc(=O)n2ccsc2n1)c1cccc(F)c1	12µM	18µM	/	/	/
CN(C(=O)CSc1nc2ncccc2o1)c1ccc(F)cc1	.	.	/	/	/
CCCCCc1cc(=O)c2ccccc2o1	.	?	.	.	.
NC(=O)c1ccc(N2CCN(c3ccc(O)cc3)CC2)c([N+](=O)[O-])c1	16.4µM	?	.	.	.
CCCc1c(-c2cccc(Br)c2)ncn1Cc1cccc(-c2ccccc2)c1	21µM	16µM	?	.	?
Cc1noc(C)c1CSCC(=O)NCCN1C(=O)S/C(=C\c2ccccc2F)C1=O	?	?	.	.	.
COc1ccc(S(=O)(=O)N2CCCCC2)cc1NC(=O)Cn1cnc2ccccc2c1=O	.	.	.	.	.
O=C(NCc1cccnc1)C(=O)NCC(c1ccco1)N1CCN(c2ccccc2F)CC1 (stereo unspecified)	.	.	.	.	.
O=C(CNC(=O)c1ccccc1Br)N/N=C/c1ccccc1O	23µM	?	?	.	?
O=Cc1ccc2ccc3cccnc3c2n1	3.3µM	5.2µM	?	?	?
Cc1ccc(C)c(S(=O)(=O)N2CCCCC2CCNC(=O)C(=O)NC2CC2)c1 (stereo unspecified)	?	.	.	.	.
Cc1ccc(N2CN(CCc3ccccc3)CNC2=S)cc1	.	.	.	.	.
COc1cc(NC(=O)C2CC(c3c(F)cccc3Cl)=NO2)cc(OC)c1OC (stereo unspecified)	10µM	?	.	.	.
Cn1c(=O)c2cc(NC(=O)CCc3cccnc3)ccc2n1Cc1cccc(C(F)(F)F)c1	18µM	?	.	.	.
Cn1cccc1C(=O)C(=O)Nc1cc(Cl)cc(Cl)c1	15µM	16µM	?	.	?
CCCn1c2ccccc2c2cnn(CC(=O)Nc3cc(C)c(Cl)cc3OC)c(=O)c21	.	?	/	/	/
O=C(NC1CCCCC1)Oc1cc2oc(=O)sc2cc1Br	?	16.4µM	.	.	.
O=[N+]([O-])c1ccc(/C=N/Nc2ncccc2[N+](=O)[O-])s1	1.3µM	1.5µM	.	.	.
O=C(NCc1ccccc1Cl)c1ccccc1NC(=O)c1nsc2ccccc12	16.4µM	?	/	/	/
CCOC(=O)N1CCC2CC1c1cc(-c3cccc(OC)c3)ccc12 (stereo unspecified)	?	?	.	.	.
CS/C(=N\S(=O)(=O)c1cccs1)Nc1ccc(F)c(Cl)c1	?	.	.	.	.
COc1ccc(OC)c(/C=N/NC(=O)c2[nH]nc3c2CCc2ccccc2-3)c1	.	.	.	.	.
c1ccc(COc2ncnc3c2ncn3CCCN2CCN(c3ccccn3)CC2)cc1	16µM	?	.	.	.
Cc1cccc(N/C=C/c2onc(C)c2[N+](=O)[O-])c1	9.2µM	?	.	.	.
CN(C)CCP(=O)(c1ccccc1)c1ccccc1	?	.	.	.	.
CCOC(=O)c1c(S(=O)(=O)N2CCCC(C(=O)NCc3ccc(Cl)cc3)C2)c(C)n(C)c1C (stereo unspecified)	?	13µM	/	/	/
